# Laboratory results from PubChem BioAssay (NCI).
# About 83,000 compounds went through this panel and 20% of them were active in at least one assay; those are over-represented in the sample as a whole.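 Plates (96-well) were seeded with cells, treated with compound at one concentration, and incubated for 48 hours before percent growth was determined.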 A number with no mark means an inactive call. Active and inactive are the calls of the source. How the source made its calls: active means growth percent below 10; inactive means the rest.
# Test system: A549/ATCC NSCLC
# Experiment: NCI-60 one-dose screen, 48 h (100 = growth as untreated, 0 = no growth, -100 = all killed)
# Details: 10 µM unless noted
row,Compound,growth
1,COc1ccc(C(=O)c2cc(OC)c(OC)c(OC)c2)cc1OC(C)=O,22.4%
2,COc1ccc(N(CC(=O)NCCC[Te]c2ccccc2)C(=O)CNC(=O)OC(C)(C)C)cc1,-9.26% (active)
3,COC(=O)[C@@H](C)C[C@H](Cc1ccccc1)NC(=O)c1csc([C@@H](C[C@H](C(C)C)N(C)C(=O)[C@@H](NC(=O)[C@H]2CCCCN2C)C(C)C)OC(C)=O)n1,14%
4,CC[C@H](C)[C@@H]1OC(=O)C(C)(C)[C@H](O)[C@H](Cc2ccccc2)OC(=O)[C@H](C(C)C)OC(=O)[C@@H](NC(=O)c2cccc(NC=O)c2O)[C@@H](C)OC1=O,49.5%
5,NC(=O)CNc1ccc([As]=[As]c2ccc(NCC(N)=O)cc2)cc1 (stereo not drawn),81%
6,Fc1ccc2c(c1)c(-c1nc(-c3c[nH]c4ncccc34)cs1)cn2CCN1CCOCC1,52.1%
7,O=C([O][Hg][CH2]C1COCC([CH2][Hg][O]C(=O)c2ccccc2)O1)c1ccccc1 (stereo not drawn),105%
8,O=[N+]([O-])CC(c1ccccc1Cl)c1c(-c2ccccc2)[nH]c2ccccc12 (stereo not drawn),31.5%
9,CCn1c2ccccc2c2cc(C(=O)c3cccc4c3CCCN4)ccc21,106%
10,COc1ccc(/C(C)=C(\c2ccc(OCCN3CCOCC3)cc2)c2ccc(OC(=O)Cc3ccccc3)cc2)cc1,94.3%
11,Cc1cc(N(CCCl)CCCl)ccc1C=Nc1ccc(-c2csc(Cc3ccccc3)n2)cc1,50.7%
12,Cc1ccc2c(C(C[N+](=O)[O-])c3cccs3)c(-c3ccccc3)[nH]c2c1 (stereo not drawn),28.8%
13,O=C(CC1(O)C(=O)N(Cc2ccccc2)c2ccc(Cl)cc21)c1ccc(C(=O)NCC2CCC3(CC2)OOC2(CCCCC2)OO3)cc1 (stereo not drawn),-55.8% (active)
14,CCOC(=O)CCC(NC(=O)C(Cc1ccc(N(CCCl)CCCl)cc1)NC=O)C(=O)OCC (stereo not drawn),61.8%
15,COC(=O)[C@@H](C)C[C@H](Cc1ccccc1)NC(=O)c1csc([C@@H](C[C@H](C(C)C)N(C)C(=O)[C@@H](NC(=O)C23CC(NC(C)=O)(C2)C3)C2CC2)OC(C)=O)n1,93.5%
16,COC(=O)[C@]12CCC(C)(C)C[C@H]1[C@H]1C(=O)C[C@@H]3[C@@]4(C)C[C@@]5(CC(C)(C)[C@@H]4CC[C@@]3(C)[C@]1(C)CC2)OO[C@@](C)(C(F)(F)F)O5,98%
17,CNC(=O)Oc1ccc(N(C)C)cc1C(C)C,94.9%
18,COc1ccc(/C=C\c2cc(OC)c(OC)c(OC)c2)cc1OCC(=O)Nc1nc2ccc(C(F)(F)F)cc2s1,27.1%
19,O=C(CC1(O)C(=O)N(Cc2ccccc2)c2ccc(F)cc21)c1ccc(C(=O)NCC2CCC3(CC2)OOC2(CCCCC2)OO3)cc1 (stereo not drawn),-52.4% (active)
20,c1cnc2[nH]cc(-c3csc(-c4cn(CCCCN5CCCCC5)c5ccccc45)n3)c2c1,83.6%
21,COc1ccc(NC([Se])=NC23CC4CC(CC(C4)C2)C3)cc1,-0.959% (active)
22,Clc1cccc(Cl)c1Cl,85.9%
23,C[C@]12CCc3sc(-c4ccccc4O)nc3C1=CC[C@@H]1[C@@H]2CC[C@]2(C)C(=O)CC[C@@H]12,103%
24,O=C(CC1(O)C(=O)Nc2ccccc21)c1ccc(C(=O)NCC2CCC3(CC2)OOC2(CCCCC2)OO3)cc1 (stereo not drawn),57.9%
25,CCCOC(=O)N[C@H]1CCc2c(Br)c(OC)c(OC)c(OC)c2-c2ccc(SC)c(=O)cc21,18.2%
26,Cc1cc(C)c(CBr)c(C)c1,95.1%

# Test system: 786-0 renal
# Experiment: as above
# Details: 10 µM unless noted
row,Compound,growth
1,CCCC[C@H](NC(=O)[C@H]1CCCN1C)C(=O)N(C)[C@H](C[C@@H](OC(C)=O)c1nc(C(=O)N[C@@H](Cc2ccccc2)C[C@H](C)C(=O)OCC)cs1)C(C)C,3.94% (active)
2,COc1ccc2c(c1)c(-c1nc(-c3c[nH]c4ncccc34)cs1)cn2CCCCN1CCCCC1,-90% (active)
3,COC(=O)[C@H](Cc1ccccc1)NC(=O)c1csc([C@@H](C[C@H](C(C)C)N(C)C(=O)[C@@H](NC(=O)[C@H]2CCCN2C)C2CC2)OC(C)=O)n1,31.6%
4,C[C@]12CC[C@H]3[C@@H](CC[C@]4(O)C[C@@H](O[C@@H]5O[C@H](CO)[C@@H](O[C@@H]6OC[C@@H](O)[C@H](O)[C@H]6O)[C@H](O)[C@H]5O)CC[C@]34C=O)[C@@]1(O)CC[C@@H]2C1=CC(=O)OC1,0.0388% (active)
5,c1cc2c(c3c1CCNC3)OCO2,96.2%
6,Fc1ccc2c(c1)c(-c1nc(-c3c[nH]c4ncccc34)cs1)cn2CCCCN1CCCCC1,-93.7% (active)
7,O=C(Nc1ccncc1F)c1cn(CC2CC2)c2ccccc12,97.6%
8,COP(=S)(N1CC1)N1CC1,105%
9,C/C=C(\C)C(=O)O[C@@H]1C(O)[C@H]2OC(COC(=O)CCC(=O)CCCCCC[C@H](CCCCC)O[C@@H]3OC(C)[C@H](OC(C)=O)C(O)[C@H]3O2)[C@H]1OC(=O)/C=C/c1ccccc1 (stereo partly drawn),5.52% (active)
10,CCc1ccccc1[C@@H]1C[C@]2(C)CCO[C@@H]2OO1,101%
11,CC(=O)O[C@H](C[C@H](C(C)C)N(C)C(=O)[C@@H](NC(=O)[C@H]1CCCCN1C)C(C)(C)C)c1nc(C(=O)N[C@@H](Cc2ccccc2)C[C@H](C)C(=O)O)cs1,11.1%
12,COc1ccc(C(=O)c2cc(OC)c(OC)c(OC)c2)cc1OC(C)=O,26.5%
13,COc1ccc(N(CC(=O)NCCC[Te]c2ccccc2)C(=O)CNC(=O)OC(C)(C)C)cc1,73.3%
14,COC(=O)[C@@H](C)C[C@H](Cc1ccccc1)NC(=O)c1csc([C@@H](C[C@H](C(C)C)N(C)C(=O)[C@@H](NC(=O)[C@H]2CCCCN2C)C(C)C)OC(C)=O)n1,4.12% (active)
15,CC[C@H](C)[C@@H]1OC(=O)C(C)(C)[C@H](O)[C@H](Cc2ccccc2)OC(=O)[C@H](C(C)C)OC(=O)[C@@H](NC(=O)c2cccc(NC=O)c2O)[C@@H](C)OC1=O,64.5%
16,NC(=O)CNc1ccc([As]=[As]c2ccc(NCC(N)=O)cc2)cc1 (stereo not drawn),29.7%
17,Fc1ccc2c(c1)c(-c1nc(-c3c[nH]c4ncccc34)cs1)cn2CCN1CCOCC1,71.6%
18,O=C([O][Hg][CH2]C1COCC([CH2][Hg][O]C(=O)c2ccccc2)O1)c1ccccc1 (stereo not drawn),104%
19,O=[N+]([O-])CC(c1ccccc1Cl)c1c(-c2ccccc2)[nH]c2ccccc12 (stereo not drawn),25.2%

row,Compound,growth
1,CCn1c2ccccc2c2cc(C(=O)c3cccc4c3CCCN4)ccc21,99%
2,COc1ccc(/C(C)=C(\c2ccc(OCCN3CCOCC3)cc2)c2ccc(OC(=O)Cc3ccccc3)cc2)cc1,104%
3,Cc1cc(N(CCCl)CCCl)ccc1C=Nc1ccc(-c2csc(Cc3ccccc3)n2)cc1,50.8%
4,Cc1ccc2c(C(C[N+](=O)[O-])c3cccs3)c(-c3ccccc3)[nH]c2c1 (stereo not drawn),38.6%
5,O=C(CC1(O)C(=O)N(Cc2ccccc2)c2ccc(Cl)cc21)c1ccc(C(=O)NCC2CCC3(CC2)OOC2(CCCCC2)OO3)cc1 (stereo not drawn),-73.6% (active)
6,CCOC(=O)CCC(NC(=O)C(Cc1ccc(N(CCCl)CCCl)cc1)NC=O)C(=O)OCC (stereo not drawn),-40.8% (active)
7,COC(=O)[C@@H](C)C[C@H](Cc1ccccc1)NC(=O)c1csc([C@@H](C[C@H](C(C)C)N(C)C(=O)[C@@H](NC(=O)C23CC(NC(C)=O)(C2)C3)C2CC2)OC(C)=O)n1,65%
8,COC(=O)[C@]12CCC(C)(C)C[C@H]1[C@H]1C(=O)C[C@@H]3[C@@]4(C)C[C@@]5(CC(C)(C)[C@@H]4CC[C@@]3(C)[C@]1(C)CC2)OO[C@@](C)(C(F)(F)F)O5,97.8%
9,CNC(=O)Oc1ccc(N(C)C)cc1C(C)C,102%
10,COc1ccc(/C=C\c2cc(OC)c(OC)c(OC)c2)cc1OCC(=O)Nc1nc2ccc(C(F)(F)F)cc2s1,83.2%
11,O=C(CC1(O)C(=O)N(Cc2ccccc2)c2ccc(F)cc21)c1ccc(C(=O)NCC2CCC3(CC2)OOC2(CCCCC2)OO3)cc1 (stereo not drawn),-67% (active)
12,c1cnc2[nH]cc(-c3csc(-c4cn(CCCCN5CCCCC5)c5ccccc45)n3)c2c1,80.7%
13,COc1ccc(NC([Se])=NC23CC4CC(CC(C4)C2)C3)cc1,-42.1% (active)
14,Clc1cccc(Cl)c1Cl,96.1%
15,C[C@]12CCc3sc(-c4ccccc4O)nc3C1=CC[C@@H]1[C@@H]2CC[C@]2(C)C(=O)CC[C@@H]12,102%
16,O=C(CC1(O)C(=O)Nc2ccccc21)c1ccc(C(=O)NCC2CCC3(CC2)OOC2(CCCCC2)OO3)cc1 (stereo not drawn),-34% (active)
17,CCCOC(=O)N[C@H]1CCc2c(Br)c(OC)c(OC)c(OC)c2-c2ccc(SC)c(=O)cc21,1.42% (active)
18,Cc1cc(C)c(CBr)c(C)c1,99.2%
